Test results from PubChem BioAssay AID1159580 (chemical genetic matrix, 2015).
Where “and” joins values, the source holds several entries; their conditions need not be identical. Equal values may be shown once. The campaign covered roughly 5,500 compounds. About 2,000 (36%) were called active. Inconclusive results (about 18%) are left out. Cut-off read from the data, not from the text of the source: active = normalized growth mostly below about 0.91 (no sharp cut-off); inconclusive = no clear call, values can overlap the other calls; inactive = mostly above about 0.92. The list shows a part of the results.

Assay: chemical genetic growth profiling, strain panel (AID 1159580);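 note: tested at 20 µM; growth read once vehicle control cultures reached saturation at 30 °C; 1 = growth at the plate median or of vehicle wells; lower values mean less growth of the strain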
Settings: S. cerevisiae deletion strains, growth OD

Measured: normalized growth

CC(=O)Oc1cc(OC(C)=O)c2c(c1)O[C@H](c1ccc(OC(C)=O)c(OC(C)=O)c1)[C@H](OC(C)=O)C2
inactive: locus YAL013W, strain DEP1, hits give low values 1.01 | locus YAL021C, strain ccr4, hits give low values 1 | locus YAL026C, strain drs2, hits give low values 1.01 | locus YAL030W, strain snc1, hits give low values 1 | locus YBL061C, strain skt5, hits give low values 0.994 | locus YBR009C, strain hhf1, hits give low values 0.965 | locus YBR021W, strain FUR4, hits give low values 1 | locus YBR023C, strain chs3, hits give low values 0.998 | locus YBR171W, strain sec66, hits give low values 0.999 | locus YBR229C, strain ROT2, hits give low values 1.01 | locus YBR231C, strain swc5, hits give low values 1.01 | locus YBR279W, strain paf1, hits give low values 0.985 | locus YCL011C, strain gbp2, hits give low values 0.982 | locus YCL016C, strain dcc1, hits give low values 0.971 | locus YCL029C, strain bik1, hits give low values 1.02 | locus YCL061C, strain MRC1, hits give low values 0.999 | locus YCL069W, strain vba3, hits give low values 1 | locus YCR088W, strain abp1, hits give low values 1 | locus YDL005C, strain med2, hits give low values 1.01 | locus YDL035C, strain GPR1, hits give low values 1.01 | locus YDL040C, strain nat1, hits give low values 1 | locus YDL074C, strain BRE1, hits give low values 1.01 | locus YDL101C, strain DUN1, hits give low values 1.01 | locus YDL185W, strain tfp1, hits give low values 1.03 | locus YDL192W, strain arf1, hits give low values 1.02 | locus YDR001C, strain nth1, hits give low values 0.999 | locus YDR069C, strain doa4, hits give low values 1 | locus YDR101C, strain arx1, hits give low values 1.02 | locus YDR137W, strain rgp1, hits give low values 1.02 | locus YDR159W, strain sac3, hits give low values 1.02 | locus YDR162C, strain NBP2, hits give low values 1 | locus YDR195W, strain ref2 1.04 | locus YDR297W, strain sur2, hits give low values 0.996 | locus YDR318W, strain mcm21, hits give low values 1.03 | locus YDR334W, strain swr1, hits give low values 1 | locus YDR335W, strain msn5, hits give low values 1 | locus YDR388W, hits give low values 1.03 | locus YDR392W, strain spt3, hits give low values 0.964 | locus YDR502C, strain sam2, hits give low values 1.02 | locus YEL003W, strain gim4, hits give low values 1 | locus YEL037C, strain rad23, hits give low values 1 | locus YEL061C, strain CIN8 (second series), hits give low values 0.997 | locus YEL061C, strain CIN8, hits give low values 1 | locus YER015W, strain faa2, hits give low values 0.983 | locus YER016W, strain bim1, hits give low values 1 | locus YER110C, hits give low values 1.03 | locus YER111C, strain swi4, hits give low values 0.995 | locus YER155C, strain BEM2 (second series), hits give low values 1.05 | locus YER155C, strain BEM2, hits give low values 0.999 | locus YER167W, strain BCK2, hits give low values 1.02 | locus YFR010W, strain ubp6, hits give low values 0.998 | locus YGL078C, strain dbp3, hits give low values 1.02 | locus YGL086W, strain mad1, hits give low values 0.997 | locus YGL167C, strain pmr1, hits give low values 0.998 | locus YGL173C, strain kem1, hits give low values 1 | locus YGL227W, strain vid30, hits give low values 0.991 | locus YGL240W, strain doc1, hits give low values 1.04 | locus YGL248W, strain PDE1, hits give low values 1.01 | locus YGL253W, strain hxk2, hits give low values 0.984 | locus YGR078C, strain PAC10, hits give low values 1 | locus YGR135W, strain pre9, hits give low values 1.02 | locus YGR252W, strain gcn5, hits give low values 1.05 | locus YHR013C, strain ard1, hits give low values 0.999 | locus YHR027C, strain rpn1, hits give low values 0.999 | locus YHR030C, strain SLT2, hits give low values 1.01 and 0.946 | locus YHR079C, strain IRE1 (second series), hits give low values 1.03 | locus YHR079C, strain IRE1, hits give low values 0.968 | locus YHR094C, strain hxt1, hits give low values 1.02 | locus YHR129C, strain ARP1, hits give low values 1.01 | locus YHR142W, strain chs7, hits give low values 0.944 | locus YHR200W, strain rpn10, hits give low values 1.03 | locus YIL066C, strain RNR3, hits give low values 0.999 | locus YIL073C, strain SPO22, hits give low values 1.1 | locus YIL125W, strain kgd1, hits give low values 1.01 | locus YIR030C, strain dcg1, hits give low values 1.03 | locus YJL092W, strain hpr5, hits give low values 1 | locus YJL095W, strain BCK1 (second series), hits give low values 0.99 | locus YJL095W, strain BCK1, hits give low values 1 and 0.959 | locus YJL115W, strain asf1, hits give low values 1 | locus YJL129C, strain trk1, hits give low values 0.999 | locus YJL134W, strain LCB3, hits give low values 1.01 | locus YJL154C, strain vps35, hits give low values 1 | locus YJL164C, strain tpk1, hits give low values 0.984 | locus YJL166W, strain qcr8, hits give low values 1 | locus YJL168C, strain set2, hits give low values 1.03 | locus YJL187C, strain SWE1 (second series), hits give low values 1.01 | locus YJL187C, strain SWE1, hits give low values 1.01 | locus YJR043C, strain POL32, hits give low values 1.01 | locus YJR066W, strain TOR1, hits give low values 0.935 | locus YJR075W, strain HOC1, hits give low values 1.02 | locus YKL009W, strain mrt4, hits give low values 1.02 | locus YKL068W, hits give low values 1.01 | locus YKL085W, strain MDH1 (second series), hits give low values 1.01 | locus YKL085W, strain MDH1, hits give low values 1.01 | locus YKL160W, strain elf1, hits give low values 1.01 | locus YKR001C, strain vps1, hits give low values 1.02 | locus YKR026C, strain gcn3, hits give low values 0.994 | locus YKR091W, strain srl3, hits give low values 0.994 | locus YLL001W, strain dnm1, hits give low values 0.985 | locus YLL026W, hits give low values 0.999 | locus YLL041C, strain sdh2, hits give low values 1.01 | locus YLR027C, strain aat2, hits give low values 1.01 | locus YLR039C, strain RIC1, hits give low values 1.09 | locus YLR058C, strain SHM2, hits give low values 1.01 | locus YLR102C, strain apc9, hits give low values 1.02 | locus YLR113W, strain HOG1, hits give low values 0.94 | locus YLR221C, strain rsa3, hits give low values 0.964 | locus YLR258W, strain gsy2, hits give low values 0.979 | locus YLR262C, strain YPT6 (second series), hits give low values 0.997 | locus YLR262C, strain YPT6, hits give low values 1.12 | locus YLR268W, strain sec22, hits give low values 1.04 | locus YLR320W, strain mms22, hits give low values 0.984 | locus YLR330W, strain CHS5, hits give low values 1.02 | locus YLR342W, strain FKS1 (second series), hits give low values 1.01 | locus YLR342W, strain FKS1, hits give low values 1 | locus YLR357W, strain rsc2, hits give low values 1.01 | locus YLR370C, strain arc18, hits give low values 0.979 | locus YLR371W, strain rom2, hits give low values 1.03 | locus YLR384C, strain iki3, hits give low values 1 | locus YLR418C, strain cdc73, hits give low values 1.06 | locus YML016C, strain PPZ1, hits give low values 1.01 | locus YML032C, strain rad52, hits give low values 1.03 | locus YML120C, strain ndi1, hits give low values 0.981 | locus YML124C, strain tub3, hits give low values 1.02 | locus YMR058W, strain fet3, hits give low values 1.01 | locus YMR078C, strain ctf18, hits give low values 1.02 | locus YMR125W, strain sto1, hits give low values 0.995 | locus YMR129W, hits give low values 1 | locus YMR205C, strain PFK2, hits give low values 0.992 | locus YMR223W, strain ubp8, hits give low values 1.02 | locus YMR231W, strain pep5, hits give low values 1.01 | locus YMR307W, strain GAS1, hits give low values 1.01 | locus YNL067W, strain RPL9B, hits give low values 1.02 | locus YNL071W, strain lat1, hits give low values 1.01 | locus YNL183C, strain NPR1, hits give low values 0.91 | locus YNL209W, strain ssb2, hits give low values 0.996 | locus YNL233W, strain BNI4, hits give low values 1.01 | locus YNL248C, strain rpa49, hits give low values 1.03 | locus YNL250W, strain rad50, hits give low values 1.03 | locus YNL271C, strain bni1, hits give low values 1.02 | locus YNL298W, strain CLA4, hits give low values 1.03 | locus YNL307C, strain MCK1, hits give low values 1.07 | locus YNL322C, strain KRE1 (second series), hits give low values 0.997 | locus YNR049C, strain mso1, hits give low values 1 | locus YNR052C, strain pop2, hits give low values 1.03 | locus YOL012C, strain htz1 0.664 | locus YOL147C, strain pex11, hits give low values 1.02 | locus YOR001W, strain rrp6, hits give low values 1.02 | locus YOR061W, strain CKA2, hits give low values 1 | locus YOR069W, strain VPS5, hits give low values 1.01 | locus YOR070C, strain gyp1, hits give low values 0.997 | locus YOR080W, strain dia2, hits give low values 1 | locus YOR083W, strain WHI5, hits give low values 0.997 | locus YOR106W, strain vam3, hits give low values 1.01 | locus YOR136W, strain idh2, hits give low values 1.05 | locus YOR144C, strain elg1, hits give low values 1.02 | locus YOR184W, strain ser1, hits give low values 1.03 | locus YOR231W, strain MKK1, hits give low values 0.965 | locus YOR265W, strain rbl2, hits give low values 1.01 | locus YOR270C, strain vph1, hits give low values 0.943 | locus YOR290C, strain snf2, hits give low values 0.996 | locus YOR316C, strain cot1, hits give low values 1.03 | locus YPL051W, strain arl3, hits give low values 0.997 | locus YPL078C, strain atp4, hits give low values 1.01 | locus YPL106C, strain sse1, hits give low values 0.967 | locus YPL240C, strain hsp82, hits give low values 0.99 | locus YPL256C, strain CLN2, hits give low values 0.933 | locus YPR119W, strain clb2, hits give low values 1.01 | locus YPR141C, strain kar3, hits give low values 1.02 | locus YPR163C, strain tif3, hits give low values 1.05 | locus YPR167C, strain met16, hits give low values 1.04 | strain wtn01, hits give low values 1.01
